Screening results as filed in PubChem.
Hits are enriched below; roughly 2.9% of the tested compounds scored in any of these assays.
Wnt act: activates Wnt/beta-catenin signaling in a reporter cell assay. activator, plate reader. activation, % at 9.35 µM. actives 1.2% (n = 300,000); in the data active = activation above about 30%, passing the limit was not always enough
esBAF inh: SWI/SNF esBAF complex inhibition; mouse ES cells, Bmi1-luciferase knock-in reporter, 24 h; 100% = twice the neutral-well signal; reporter increase, % at 12.5 µM; actives 2% (n = 350,000); AID 602393; in the data active = activation above about 40%;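 also: a rise in the Bmi1 reporter signal indicates esBAF inhibition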
Vif inh: blocks HIV Vif function; HEK293T cells, Vif self-association by quenched fluorescence, imaging, 24 h; actives 0.35% (n = 340,000); inhibition, % at 7.49 µM; in the data active = inhibition above about 50%, passing the limit was not always enough
PvdQ acylase: P. aeruginosa PvdQ acylase inhibition. purified PvdQ acylase, fluorescence plate reader. inhibition, % at 10 µM. actives 0.063% (n = 340,000). AID 488965; in the data active = inhibition above about 30%, passing the limit was not always enough
Glyco luc inh: N-linked glycosylation inhibition. D54 ERlucT glycosylation luciferase reporter, 24 h; percent of 100 nM tunicamycin response. reporter increase, % at 12.5 µM. actives 0.23% (n = 360,000). AID 588692;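 active = mean luciferase reporter signal, scaled so untreated is 0 and the glycosylation-blocking control 100, at or above a set limit in every replicate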;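 also: luciferase carries N-glycosylation sites so blocking glycosylation raises the light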
MITF TRPM1 HTS: activators of MITF-driven TRPM1 promoter activity in SK-MEL-5 cells | actives 0.75% (n = 300,000) | SK-MEL-5 TRPM1-promoter luciferase, 24 h; % of positive control, neutral wells = 0 | activation, % at 12.5 µM | AID 588334;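 active = mean activation of at least 80% with every replicate also reaching 80%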
A number is an active result; n = inactive; u = inconclusive; x = not tested or not shown.

SMILES | Wnt act | esBAF inh | Vif inh | PvdQ acylase | Glyco luc inh | MITF TRPM1 HTS
Fc1ccccc1CNc1cc(Cl)cc(Cl)c1 | n | n | 119 | n | n | n
O=C(/C=C/NNC(=O)c1ccccc1)c1ccccc1 | x | n | n | n | n | n
C[C@H]1CN([C@@H](C)CO)C(=O)c2cccc(NC(=O)Nc3ccccc3)c2O[C@H]1CN(C)C(=O)NC1CCCCC1 | x | n | x | x | x | x
c1ccc(N=NC2=NN(c3ccccc3)CS2)cc1 | 54 | x | n | x | n | x
COc1cc(/C=N/N2CCOCC2)ccc1OCc1ccccc1 | n | 61 | n | n | n | n
CC(C)[C@H](NC(=O)OCc1ccccc1)C(=O)OCC(=O)c1ccccc1 | 35 | n | n | n | n | u
Cc1ccccc1/C=C/c1nc2ccccc2c(=O)[nH]1 | 39 | n | n | n | n | n
Cc1ccc(NC(=O)/C(Cl)=C\c2ccccc2)cc1 | n | n | n | n | n | n
Clc1cc(Cl)c2nc(N3CCOCC3)sc2c1 | 42 | 61 | n | n | n | x
CN1c2ccccc2C(C)(C)[C@]12C=Cc1cc(O)ccc1O2 | x | n | 74 | n | n | n
S=C(NC1CCCC1)NC1CC1 | n | n | n | n | n | n
NC(=O)c1ccccc1N/C=C/C(=O)c1ccccc1 | 48 | n | n | n | n | x
CCN(CCS(=O)(=O)c1ccc(Cl)cc1)C(=O)Nc1ccccc1 | n | n | n | x | n | x
CCc1cccc(CC)c1NC(=O)CN1C2CCCC1CC(NC(=O)Nc1cccc(OC)c1)C2 (stereo not given) | n | x | n | n | 39 | n
[O-]/[N+](=C\c1ccccc1)c1ccccc1 | n | n | n | n | n | n
CC(C)OC(=O)c1cc2ccccc2[nH]1 | n | 66.4 | n | n | n | n
Cc1cc(C)nc(NC(=O)c2ccc(Br)cc2)n1 | n | n | n | n | n | n
O=C(c1ccc2ccccc2c1O)N1CCCCC1 | n | 56.2 | n | x | n | x
O=CNC1(c2ccccc2)CCCCC1 | n | x | n | 94 | n | n
CCCCn1c(-c2ccncc2)nc2c1c(=O)[nH]c(=O)n2CC(C)C | n | n | 56.9 | n | n | n
N#CCC(=O)Nc1nc(-c2ccc3c(c2)OCCO3)cs1 | n | x | n | n | n | n
COc1ccc(CN(C)C[C@H]2Oc3c(NS(=O)(=O)c4cccs4)cccc3C(=O)N([C@@H](C)CO)C[C@H]2C)cc1 | x | n | x | x | x | x
CC(=O)Nc1cc(-c2ccc(N3CCN(C)CC3)cc2)cn2c(-c3ccc(S(C)(=O)=O)cc3)cnc12 | n | n | n | x | n | x
O=C(Nc1ccccc1N1CCOCC1)c1ccc2nc[nH]c2c1 | n | n | n | n | 26.6 | n
O=C(Nc1ccc(F)cc1)/C(Cl)=C/c1ccccc1 | n | 48.4 | n | n | n | 83.6
SMILES | Wnt act | esBAF inh | Vif inh | PvdQ acylase | Glyco luc inh | MITF TRPM1 HTS
C[C@@H]1CN([C@@H](C)CO)C(=O)c2c(c3ccccc3n2C)-c2ccccc2CO[C@H]1CN(C)S(=O)(=O)c1cn(C)cn1 | x | n | x | x | x | x
CNC(=O)C[C@H]1CC[C@H]2[C@@H](COC[C@H](O)CN2Cc2ccccc2F)O1 | x | n | x | x | x | x
COC(=O)c1ccc(N=NN2CCCCC2)cc1 | n | x | n | n | n | 89
O=C1c2ccccc2NC(c2ccc(Cl)cc2Cl)N1O (stereo not given) | x | n | n | n | n | n
Cc1ccc(S(=O)(=O)Nc2ccc3c(c2)C(=O)N([C@@H](C)CO)C[C@@H](C)[C@@H](CN(C)Cc2ccc(Cl)c(Cl)c2)OCCCC[C@@H](C)O3)cc1 | x | n | x | x | x | x
CC(C)C(=O)Nc1ccc2c(c1)C(=O)N(C)[C@@H]1CC[C@@H](CC(=O)NCc3cccc(F)c3)O[C@@H]1CO2 | x | n | x | x | x | x
CCCc1cn(CC[C@@H]2CC[C@H](NC(=O)Nc3ccccc3F)[C@H](CO)O2)nn1 | x | n | x | x | x | x
CC(=O)c1ccc(NC(=O)/C(Cl)=C/c2ccccc2)cc1 | n | x | n | n | n | 138.2
COc1ccc(C=C(c2nc3ccccc3s2)c2nc3ccccc3s2)cc1O | x | x | n | n | 29.0 | n
CN(C)c1ccc(-c2csc(C(O)c3ccc(F)c(F)c3)n2)cc1 (stereo not given) | n | 45 | n | x | n | x
CCCN(C)C[C@@H]1OCCCC[C@@H](C)Oc2ccc(NC(=O)C3CCCCC3)cc2C(=O)N([C@H](C)CO)C[C@@H]1C | x | n | x | x | x | x
